BAZ2B block: blocks human BAZ2B | Q9UIF8 | Potency, µM (top dose mostly 114 µM), hits mostly inhibitors | AlphaScreen BAZ2B-H3K14Ac peptide displacement | 4.4% of 360,000 active | AID 504333; further: nearly all actives have a fitted effect of over 60% in size
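Protein-peptide AlphaScreen: BAZ2B 50 nM, b-H3K14Ac 50 nM, 1x PBS pH 7.4 + 0.01% Tween-20. Preincubation 30 min RT; cpd 30 min RT (top 110 uM); beads 20 min RT, light-protected.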
PLK1 PBD block: PLK1 (human) polo-box domain binding inhibition | Potency, µM, most hits filed as inhibitors | AID 720504 | Plk1 PBD binding of FITC phosphopeptide, fluorescence polarization | P53350 | 2.8% of 360,000 active; further: series mostly up to about 57 µM; nearly all actives have a fitted effect of over 65% in size
G9a inh: inhibitors of human histone lysine methyltransferase G9a | 8.8% of 350,000 active | Potency, µM (top dose mostly 102 µM), actives largely listed as inhibitors | G9a H3K9 monomethylation, AlphaScreen, 2 h; further: nearly all actives have a fitted effect of over 75% in size
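Enzyme 20 nM + cpd, 15 min RT; add b-H3K9 pep 500 nM / SAM 20 uM; 2 h RT; anti-H3K9me1 Ab 0.5 ug/mL + SA donor / anti-rabbit acceptor beads 20 ug/mL each, 10 min; AlphaScreen read.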
JMJD2A Tudor inh: inhibitors of human JMJD2A Tudor domain; O75164; 4.4% of 390,000 active; Potency, µM (titrated, usually from 114 µM), hits mostly inhibitors; AlphaScreen JMJD2A-Tudor / H3K4me3 peptide binding; further: nearly all actives have a fitted effect of over 50% in size
Target sequence (O75164 whole entry, looked up, the tested form may be a part): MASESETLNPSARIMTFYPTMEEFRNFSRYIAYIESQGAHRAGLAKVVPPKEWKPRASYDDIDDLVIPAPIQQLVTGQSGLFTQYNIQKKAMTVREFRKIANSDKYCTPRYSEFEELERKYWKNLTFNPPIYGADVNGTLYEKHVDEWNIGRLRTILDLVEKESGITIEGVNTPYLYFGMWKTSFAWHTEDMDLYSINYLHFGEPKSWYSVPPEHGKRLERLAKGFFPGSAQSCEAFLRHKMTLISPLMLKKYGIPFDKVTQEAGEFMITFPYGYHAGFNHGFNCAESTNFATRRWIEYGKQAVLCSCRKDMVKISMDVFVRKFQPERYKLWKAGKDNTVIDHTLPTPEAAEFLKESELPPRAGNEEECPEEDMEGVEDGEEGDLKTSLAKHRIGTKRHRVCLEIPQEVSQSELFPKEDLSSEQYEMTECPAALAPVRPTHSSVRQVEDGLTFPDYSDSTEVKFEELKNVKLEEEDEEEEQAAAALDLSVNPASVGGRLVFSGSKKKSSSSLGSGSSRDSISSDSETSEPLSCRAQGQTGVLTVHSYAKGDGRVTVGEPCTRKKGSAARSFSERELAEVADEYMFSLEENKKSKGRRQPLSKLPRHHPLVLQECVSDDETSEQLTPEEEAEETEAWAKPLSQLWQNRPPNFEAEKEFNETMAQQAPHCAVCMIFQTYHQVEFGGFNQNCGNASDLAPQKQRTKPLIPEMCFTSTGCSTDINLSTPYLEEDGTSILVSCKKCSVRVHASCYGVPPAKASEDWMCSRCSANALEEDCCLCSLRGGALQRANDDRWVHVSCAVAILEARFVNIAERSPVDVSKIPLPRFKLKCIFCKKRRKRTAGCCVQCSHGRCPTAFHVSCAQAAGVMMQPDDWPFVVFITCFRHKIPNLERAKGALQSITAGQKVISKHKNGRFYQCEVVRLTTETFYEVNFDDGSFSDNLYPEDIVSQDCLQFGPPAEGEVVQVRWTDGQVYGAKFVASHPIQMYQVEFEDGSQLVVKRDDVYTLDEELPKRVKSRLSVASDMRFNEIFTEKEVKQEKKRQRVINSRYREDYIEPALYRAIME
HP1b chromo inh: blocks HP1-beta chromodomain binding to methylated histone tails | AlphaScreen HP1-beta / biotin-H3K9me3 peptide binding | AID 540317 | 0.56% of 390,000 active | P83916 | Potency, µM (highest dose often 114 µM), actives largely listed as inhibitors; further: nearly all actives have a fitted effect of over 70% in size
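HP1-beta protein (50 nM final) preincubated 30 min at room temperature with biotinylated H3(1-18)K9me3 peptide (50 nM) in PBS pH 7.4, 0.01% Tween-20, then compound added for 30 min. AlphaScreen streptavidin donor/nickel chelate acceptor beads (10 ug/mL final), 30 min dark, luminescence read.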
Sfp inh: Sfp phosphopantetheinyl transferase inhibition; Q9F4F7; Potency, µM, actives largely listed as inhibitors; 3.5% of 310,000 active; AID 1490; Biochemical Sfp PPTase activity, qHTS;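 further: the enzyme is Sfp with the accession as filed and its product quenches rhodamine fluorescence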
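With Hepes-Na pH 7.6 buffer containing 10 mM MgCl2, Sfp (15 nM) modified BHQ-2-YbbR (12.5 uM) using rhodamine-CoA (5 uM). Two reads 30 minutes apart at 525/598 nm yielded each well's rate.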
Hits are given with their value; [ ] = remark or other dose. Hits are enriched below; roughly 12% of the tested compounds scored in any of these assays. The call rests on the fitted dose curve; in most records, active means well fitted curve in the direction sought with a large enough effect; inconclusive means small, poorly fitted or top-dose-only effect, or another doubt; inactive means no such curve, though single readings can be large; an effect the other way counts as inactive or inconclusive.

What do the screens show for `COCC(=O)Nc1nc(-c2ccccc2)c(C)s1`?
BAZ2B block: inactive; PLK1 PBD block: inconclusive; G9a inh: 45µM; JMJD2A Tudor inh: inactive; HP1b chromo inh: inactive; Sfp inh: inactive

How did COc1ccc(OC)c(NC(=O)CSc2nnc(-c3cnccn3)n2C)c1 do in these assays?
BAZ2B block: inactive; PLK1 PBD block: inactive; G9a inh: inactive; JMJD2A Tudor inh: inactive; HP1b chromo inh: inactive; Sfp inh: inactive

What do the screens show for `O=c1cc(-c2ccccc2)[nH]n2cnnc12`?
BAZ2B block: inactive; PLK1 PBD block: inactive; G9a inh: inconclusive; JMJD2A Tudor inh: inactive; HP1b chromo inh: inactive; Sfp inh: inactive

How did COc1ccc(Nc2ncnc3c2cnn3Cc2ccccc2)cc1 do in these assays?
BAZ2B block: 79µM; PLK1 PBD block: inactive; G9a inh: 50µM; JMJD2A Tudor inh: 89µM; HP1b chromo inh: inactive; Sfp inh: inactive

How did O=C1NC(=S)SC1=Cc1cccs1 do in these assays?
PLK1 PBD block: inconclusive; JMJD2A Tudor inh: inactive; HP1b chromo inh: inconclusive

Results for COC(=O)C[C@@H]1O[C@H]1[C@H](C)[C@@H](OC)C(C)C ?
Sfp inh: inactive

What do the screens show for `S=c1[nH]nc([C@@H]2C[C@H]2c2ccccc2)n1-c1ccccc1`?
BAZ2B block: inactive; PLK1 PBD block: inactive; G9a inh: 2µM; JMJD2A Tudor inh: 18µM; HP1b chromo inh: inactive; Sfp inh: inactive

Results for O=C(NCCc1ccccc1)C1CCCN1S(=O)(=O)c1cccc2nsnc12 (configuration not stated) ?
BAZ2B block: inactive; PLK1 PBD block: inactive; G9a inh: inactive; JMJD2A Tudor inh: inactive; HP1b chromo inh: inactive; Sfp inh: inactive

How did Cc1ccc(S(=O)(=O)Nc2cc(=O)[nH]c(SCc3ccccc3Cl)n2)cc1 do in these assays?
BAZ2B block: inactive; PLK1 PBD block: inactive; G9a inh: inactive; JMJD2A Tudor inh: 56µM; HP1b chromo inh: inactive; Sfp inh: inactive

Results for O=C(/C=C/c1ccco1)Nc1cccc(NC(=O)/C=C/c2ccco2)n1 ?
BAZ2B block: inconclusive; PLK1 PBD block: inactive; G9a inh: 10µM; JMJD2A Tudor inh: inconclusive; HP1b chromo inh: inactive; Sfp inh: inactive

Results for Cc1ccc(-n2c(CNc3ccc(C)c(Cl)c3)n[nH]c2=S)cc1 ?
BAZ2B block: inconclusive; PLK1 PBD block: inactive; G9a inh: 50µM; JMJD2A Tudor inh: inconclusive; HP1b chromo inh: inactive; Sfp inh: inactive

What do the screens show for `CN1CCN(C2=C(Cl)C(=O)N(C3CCCCC3)C2=O)CC1`?
BAZ2B block: inactive; PLK1 PBD block: inactive; G9a inh: 39.8µM; JMJD2A Tudor inh: inactive; HP1b chromo inh: inactive; Sfp inh: inactive

Results for CCNC(=S)NC(=NCc1cccnc1)Nc1nc(C)cc(C)n1 ?
BAZ2B block: inactive; PLK1 PBD block: inactive; JMJD2A Tudor inh: inactive; HP1b chromo inh: inactive; Sfp inh: 25µM

Results for CCc1nn(CC(=O)Nc2ccc(C)cc2C)c(=O)c2cc3sccc3n12 ?
BAZ2B block: inactive; G9a inh: inactive; JMJD2A Tudor inh: inactive; HP1b chromo inh: inactive

How did COc1ccc(N2CCN(C(=O)[C@H](C)N3C(=O)C4CC=CCC4C3=O)CC2)cc1 (some centres not stated) do in these assays?
PLK1 PBD block: inactive; JMJD2A Tudor inh: inactive; HP1b chromo inh: inactive

What do the screens show for `CSCC[C@H](NC(=O)[C@@H](NC(=O)[C@H](CCC(=O)O)NC(=O)[C@H](CCSC)NC(=O)[C@H](CC(N)=O)NC(=O)[C@H](CCC(=O)O)NC(=O)[C@H](CC(N)=O)NC(=O)[C@H](CO)NC(=O)[C@H](C)N)[C@@H](C)O)C(=O)O`?
Sfp inh: inactive

What do the screens show for `Cc1ccc(CN(C(=O)COc2ccc(Cl)c(C)c2)C2CCS(=O)(=O)C2)o1` (configuration not stated)?
BAZ2B block: inconclusive; G9a inh: inactive; JMJD2A Tudor inh: inconclusive; HP1b chromo inh: inactive

How did O=C(COC(=O)c1ccc2ncsc2c1)Nc1ccccc1Cl do in these assays?
PLK1 PBD block: inactive; JMJD2A Tudor inh: inactive; HP1b chromo inh: inactive

What do the screens show for `COc1cccc(NC(=O)Nc2nc(-c3ccc(OC)c(OC)c3)cs2)c1`?
BAZ2B block: inconclusive; PLK1 PBD block: inactive; G9a inh: inconclusive; JMJD2A Tudor inh: inconclusive; HP1b chromo inh: inconclusive; Sfp inh: inactive

What do the screens show for `Cc1ccc(NC(=S)NNC(=S)Nc2ccc(C)cc2C)cc1`?
BAZ2B block: inactive; PLK1 PBD block: 11µM; G9a inh: inactive; JMJD2A Tudor inh: inconclusive; HP1b chromo inh: inconclusive; Sfp inh: 13µM
